Source: PubChem (Broad Institute)
PD-1 reverse act = activators reversing PD-1 mediated T-cell inhibition | primary human CD4 T cells, PD-L1 beads, CellTiter-Glo 96 h | AID 2316 | activation, % (concentration not given with the values) | 29,000 tested, under 10 active; call rule not given here
NOMO-1 viab = STK33 inhibitor candidate reducing NOMO-1 cell viability; NOMO-1 AML viability, CellTiter-Glo luminescence, 72 h; inhibition, % (test concentration not listed); hit rate 7.5% among 37,000; in the data active means inhibition above about 80%; inconclusive means no clear call, values can overlap the other calls
Shh pathway inh = Sonic Hedgehog pathway inhibition; Shh-LIGHT2 Gli-luciferase reporter, 30 h; inhibition, % (no concentration beside the values); hit rate 2.1% among 22,000;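 active means mean inhibition across valid replicates above about 65%, limit read from the data; inconclusive means mean under the limit, yet half or more replicates past it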;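 further: pathway switched on by Shh-conditioned medium diluted 1 in 25 in low serum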
Hits are given with their value. Shown are actives, neighbours in structure and some others; about 7.7% of the full set was active somewhere.

`COc1ccc(CN(C)C[C@H]2Oc3ccc(NC(=O)Nc4cccc5ccccc45)cc3C(=O)N([C@@H](C)CO)C[C@@H]2C)cc1` gave PD-1 reverse act inactive, NOMO-1 viab inactive and Shh pathway inh inactive.
Screening C(=C\c1ccccc1)/CN1CCN(C(c2ccccc2)c2ccccc2)CC1 returned NOMO-1 viab inactive and Shh pathway inh inactive.
`CC1CN(S(=O)(=O)c2cccc(C(=O)O)c2)CC(C)O1` (configuration not stated) gave PD-1 reverse act inactive, NOMO-1 viab inactive and Shh pathway inh inactive.
`COc1ccc(/C=C2\Cc3ccccc3C2=O)cc1` gave PD-1 reverse act inactive and NOMO-1 viab inactive.
Screening COC(=O)Nc1nc2ccc(-c3n[nH]c(=O)c4ccccc34)cc2[nH]1 returned PD-1 reverse act inactive, NOMO-1 viab 107.9 and Shh pathway inh inactive.
`C[C@H](CO)N1C[C@H](C)[C@H](CN(C)C)Oc2c(NC(=O)CCCCCC(=O)Nc3ccccc3N)cccc2C1=O` gave PD-1 reverse act inactive and NOMO-1 viab inactive.
For Cc1ccc(Oc2ncc(C(F)(F)F)cc2Cl)c2c1CCC2 the results were PD-1 reverse act inactive, NOMO-1 viab inconclusive and Shh pathway inh inactive.
`COc1ccc(C(Nc2ccccn2)c2ccc3ccc(C)nc3c2O)cc1C` (configuration not stated) gave PD-1 reverse act inactive and NOMO-1 viab inactive.
Screening C[C@@H]1CN([C@H](C)CO)C(=O)Cc2cc(N(C)C)ccc2O[C@H]1CN(C)Cc1ccc(Oc2ccccc2)cc1 returned PD-1 reverse act inactive, NOMO-1 viab 110 and Shh pathway inh inactive.
`C[C@H](CO)N1C[C@H](C)[C@H](CN(C)CC2CCCCC2)Oc2ccc(NC(=O)Nc3ccc(F)cc3)cc2CC1=O` gave NOMO-1 viab 95.
`COc1ccc(CCO[C@@H]2O[C@H](CO[C@@H]3OC[C@H](O)[C@H](O)[C@H]3O)[C@@H](OC(=O)/C=C/c3ccc(O)c(OC)c3)[C@H](O[C@@H]3O[C@@H](C)[C@H](O)[C@@H](O)[C@H]3O)[C@H]2O)cc1O` gave PD-1 reverse act inactive, NOMO-1 viab inactive and Shh pathway inh inactive.
`Nc1nnnn1/N=C1/C(=O)Nc2ccc(Br)cc21` gave PD-1 reverse act inactive, NOMO-1 viab inactive and Shh pathway inh inactive.
Screening C[C@@H]1CCCCO[C@H](CN(C)Cc2ccc(C(F)(F)F)cc2)[C@@H](C)CN([C@H](C)CO)C(=O)c2cc(NC(=O)Nc3ccc(C(F)(F)F)cc3)ccc2O1 returned PD-1 reverse act inactive, NOMO-1 viab 113 and Shh pathway inh inactive.
For C=C1C(=O)O[C@@H]2C[C@H](C)[C@@]3(O)C[C@H](O)[C@@](C)(C[C@@H](OC(=O)C(C)C)[C@@H]12)O3 the results were PD-1 reverse act inactive, NOMO-1 viab 119 and Shh pathway inh inactive.
For N#CC(C#N)=C(Nc1ccccc1Cl)SCc1cccc(F)c1 the results were PD-1 reverse act inactive, NOMO-1 viab 87.0 and Shh pathway inh 111.9.
Screening Cc1ccc2nc(-c3ccc(NC(=O)C(C)Oc4ccc5c(C)cc(=O)oc5c4)cc3)sc2c1 (configuration not stated) returned NOMO-1 viab inactive.
`O=C(O)CNC(=O)CSc1ccc(Cl)cc1` gave PD-1 reverse act inactive, NOMO-1 viab inactive and Shh pathway inh inactive.
C[C@@H]1CN([C@@H](C)CO)C(=O)Cc2cc(NS(C)(=O)=O)ccc2O[C@@H]1CN(C)CC1CCCCC1 was read as NOMO-1 viab inactive and Shh pathway inh inactive.
`CCOC(=O)c1c(NC(=O)CN2C(=O)COc3ccc(Cl)cc32)sc2c1CCCC2` gave NOMO-1 viab inactive.
`C[C@H](CO)N1C[C@H](C)[C@@H](CN(C)Cc2ccc(Oc3ccccc3)cc2)Oc2c(NC(=O)Nc3ccccc3)cccc2C1=O` gave PD-1 reverse act inactive, NOMO-1 viab 85 and Shh pathway inh inactive.
CCn1c(SCC(=O)Nc2ccc(Cl)cc2Cl)nnc1-c1ccccc1F was read as PD-1 reverse act inactive and NOMO-1 viab inactive.
CCc1ccc(C(Nc2cc(C)ccn2)c2ccc3cccnc3c2O)cc1 (configuration not stated) was read as PD-1 reverse act inactive and NOMO-1 viab 111.6.
For C[C@H](CO)N1C[C@H](C)[C@H](CN(C)Cc2ccccc2)Oc2ccc(NC(=O)Cc3cn(C)c4ccccc34)cc2CC1=O the results were NOMO-1 viab inactive and Shh pathway inh inactive.
`COc1ccc(CN(C)C[C@H]2Oc3ccc(NC(=O)Nc4cccc5ccccc45)cc3C(=O)N([C@H](C)CO)C[C@H]2C)cc1` gave NOMO-1 viab inactive and Shh pathway inh inactive.
For COc1cccc2cc(C(=O)CC3(O)C(=O)N(Cc4ccccc4)c4ccc(Br)cc43)c(=O)oc12 (configuration not stated) the results were PD-1 reverse act inactive and NOMO-1 viab 127.
Screening Cc1ccc(-c2cc(C(=O)NCCCN3CCOCC3)c3cc(Br)ccc3n2)cc1 returned NOMO-1 viab inactive.
Screening CCOc1ccc(C(Nc2cccnc2)c2cc(Cl)c3cccnc3c2O)cc1 (configuration not stated) returned NOMO-1 viab 115.
O=C(CCO[C@@H]1O[C@H](CO)[C@@H](O)[C@H](O)[C@H]1O)c1ccc(O)cc1 was read as Shh pathway inh inactive.
`CC1=Nc2ccc(C(F)(F)F)cc2C1(C)C` gave PD-1 reverse act inactive, NOMO-1 viab inactive and Shh pathway inh inactive.
`COc1cc(/C=C/CO[C@@H]2O[C@H](CO)[C@@H](O)[C@H](O)[C@H]2O)ccc1O` gave PD-1 reverse act inactive, NOMO-1 viab inactive and Shh pathway inh inactive.
Screening COc1ccc(CN(C)C[C@H]2Oc3c(NC(=O)Nc4ccc(OC)cc4)cccc3C(=O)N([C@@H](C)CO)C[C@H]2C)cc1 returned PD-1 reverse act inactive, NOMO-1 viab inactive and Shh pathway inh inactive.
For O=C(COc1ccccc1[N+](=O)[O-])Nc1cccc(-c2nc3cc(Cl)cc(Cl)c3o2)c1 the results were NOMO-1 viab inactive.
`C[C@H]1CN([C@@H](C)CO)C(=O)Cc2cc(NS(=O)(=O)c3ccccc3)ccc2O[C@@H]1CN(C)Cc1ccc(-c2ccccc2)cc1` gave PD-1 reverse act inactive, NOMO-1 viab 113 and Shh pathway inh inactive.
CN(c1cccc(NC(=O)c2ccc(NS(=O)(=O)c3ccccc3)cc2)c1)S(C)(=O)=O was read as NOMO-1 viab inactive.
Screening S=C(c1ccccc1)N1CCN(Cc2ccccc2)CC1 returned PD-1 reverse act inactive, NOMO-1 viab inactive and Shh pathway inh inactive.
CCCCCCCCC[C@@H](O)CC(=O)CCc1ccc(O)c(OC)c1 was read as PD-1 reverse act inactive, NOMO-1 viab 92 and Shh pathway inh inactive.
`C[C@@H]1CN([C@H](C)CO)C(=O)c2cc(NC(=O)C3CCCCC3)ccc2O[C@@H]1CN(C)Cc1ccc(C(=O)Nc2ccccc2N)cc1` gave PD-1 reverse act inactive and NOMO-1 viab inconclusive.
C[C@@H]1CN([C@H](C)CO)C(=O)c2cccc(NS(=O)(=O)c3cccs3)c2O[C@@H]1CN(C)Cc1ccc(C(=O)Nc2ccccc2N)cc1 was read as PD-1 reverse act inactive and NOMO-1 viab 138.
`COc1ccc(C(C)=O)cc1CSc1nc2cc(C)c(C)cc2[nH]1` gave NOMO-1 viab inactive.
`O=S(=O)(Nc1nc2ccccc2nc1Nc1ccccc1F)c1ccc(Cl)cc1` gave PD-1 reverse act inactive, NOMO-1 viab inactive and Shh pathway inh 98.1.
